# Test results published in PubChem BioAssay (NCATS).
# Values joined by “and” are separate entries in the source; they are usually repeats but may differ in a detail not shown here. Identical values can stand only once. Records with an inconclusive call do not appear. Where a call stands in place of a potency, no number is given. A structure can be active in one record and inactive in another. Active and inactive are the calls of the source. Unless noted, the call rests on the fitted dose curve; in most records, active means well fitted curve in the direction sought with a large enough effect; inconclusive means small, poorly fitted or top-dose-only effect, or another doubt; inactive means no such curve, though single readings can be large; an effect the other way counts as inactive or inconclusive.
# Tests used:
# [1] = Primary qHTS for small molecule stabilizers of the endoplasmic reticulum resident proteome: Secreted ER Calcium Modulated Protein (SERCaMP) assay (AID 1508630); further: potency means the concentration at half of the fitted maximal effect
# Procedure, shortened: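 GLuc-SERCaMP-expressing SH-SY5Y cells, pretreated 16 h with compound, are challenged with thapsigargin to empty ER calcium stores; after 4 h, coelenterazine is added directly to the medium and luminescence is imaged.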
# [2] = Primary qHTS for inhibitors of nuclear receptor binding SET domain protein 2 (NSD2) in an isogenic RCH-ACV NSD2 p.E1099K mutant (9B) (AID 1645876); further: nearly all actives have a fitted effect of over 70% in size; further: potency means the concentration at half of the fitted maximal effect
# [3] = NCATS anti-infectives library activity on HEK293 viability as a counter-qHTS vs the C. elegans viability qHTS (AID 1745854);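 further: HEK293 cells exposed to compounds for 24 hr before the viability read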
# Procedure, shortened: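 Cytotoxicity in human HEK293 cells is measured by ATP-dependent CellTiter-Glo luminescence following a 24 hr incubation with titrated library compounds at 37C. Top final concentration is 41.7 uM.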
# [4] = A High-Content qHTS Against Drug Library for the Identification of Small Molecules that Inhibit DYT1 Early Onset Primary Dystonia-Associated Cell Pathology (AID 1645839; calls by dose curve)
# Procedure, shortened: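 Flp-In T-REx 293 cells with tetracycline-inducible EGFP-delE hTOR1A (WT EGFP-hTOR1A as reference), 800 cells/well; compound added with tetracycline, 48 h at 37 C. Fixed, permeabilized cells imaged; %pathology (punctate TorsinA) primary, cell count counterscreen.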
# Papain (Carica papaya) = Papain (Carica papaya) (UniProt P00784); assay: Primary qHTS assay for inhibitors of the protease papain (AID 1645873);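 further: papain turnover of Z-FR-AMC read as the AMC fluorescence gain over 10 min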; further: potency means the concentration at half of the fitted maximal effect
# Chain of Papain (Carica papaya) (P00784 whole entry, looked up): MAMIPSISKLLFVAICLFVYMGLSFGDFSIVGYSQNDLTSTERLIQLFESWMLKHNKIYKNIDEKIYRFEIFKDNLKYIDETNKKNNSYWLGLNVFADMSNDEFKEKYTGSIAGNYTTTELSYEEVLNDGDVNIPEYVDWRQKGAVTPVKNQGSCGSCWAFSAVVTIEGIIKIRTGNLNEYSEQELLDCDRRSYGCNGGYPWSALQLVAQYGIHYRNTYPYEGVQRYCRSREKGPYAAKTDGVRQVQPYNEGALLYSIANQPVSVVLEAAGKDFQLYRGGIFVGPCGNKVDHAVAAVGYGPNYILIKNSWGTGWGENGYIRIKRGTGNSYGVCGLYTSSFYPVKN
# [5] = target: Cytochrome P450 2D6 (Homo sapiens) (UniProt P10635); assay: Cytochrome P450 family 2 subfamily D member 6 (CYP2D6) small molecule antagonists: luciferase biochemical (cell-free) qHTS assay (AID 1645840; active means well fitted curve in the direction sought with a large enough effect in the repeat runs; an effect the other way counts as inactive or inconclusive; further: nearly all actives have a fitted effect of over 55% in size)
# Chain of Cytochrome P450 2D6 (Homo sapiens) (P10635 whole entry, looked up): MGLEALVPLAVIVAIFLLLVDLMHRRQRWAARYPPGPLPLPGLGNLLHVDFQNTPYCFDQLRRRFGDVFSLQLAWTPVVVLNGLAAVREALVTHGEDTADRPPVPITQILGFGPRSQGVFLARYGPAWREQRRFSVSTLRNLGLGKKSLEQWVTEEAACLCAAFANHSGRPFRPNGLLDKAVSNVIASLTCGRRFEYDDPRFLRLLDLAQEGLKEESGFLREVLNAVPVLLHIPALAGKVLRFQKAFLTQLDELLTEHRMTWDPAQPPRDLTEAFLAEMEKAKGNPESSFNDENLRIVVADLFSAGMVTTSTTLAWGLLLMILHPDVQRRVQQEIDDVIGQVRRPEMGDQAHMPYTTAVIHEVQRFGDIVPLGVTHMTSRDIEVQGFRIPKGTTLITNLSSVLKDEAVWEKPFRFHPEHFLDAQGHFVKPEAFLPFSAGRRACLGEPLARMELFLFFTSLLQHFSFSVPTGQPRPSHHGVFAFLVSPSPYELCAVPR
# Procedure, shortened: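 P450-Glo luminescent screen: recombinant CYP2D6 enzyme–proluciferin substrate mix preincubated with compound 10 min at room temperature, then NADPH regeneration added for 1 h at room temperature. Detection reagent added for 20 min; luciferin light read as relative luminescence units.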
# [6] = target: Cytochrome P450 2C9 (Homo sapiens) (UniProt P11712); assay: Cytochrome P450 family 2 subfamily C member 9 (CYP2C9) small molecule antagonists: luciferase biochemical (cell-free) qHTS assay (AID 1645842; active means well fitted curve in the direction sought with a large enough effect in the repeat runs; an effect the other way counts as inactive or inconclusive; further: nearly all actives have a fitted effect of over 55% in size)
# Chain of Cytochrome P450 2C9 (Homo sapiens) (P11712 whole entry, looked up): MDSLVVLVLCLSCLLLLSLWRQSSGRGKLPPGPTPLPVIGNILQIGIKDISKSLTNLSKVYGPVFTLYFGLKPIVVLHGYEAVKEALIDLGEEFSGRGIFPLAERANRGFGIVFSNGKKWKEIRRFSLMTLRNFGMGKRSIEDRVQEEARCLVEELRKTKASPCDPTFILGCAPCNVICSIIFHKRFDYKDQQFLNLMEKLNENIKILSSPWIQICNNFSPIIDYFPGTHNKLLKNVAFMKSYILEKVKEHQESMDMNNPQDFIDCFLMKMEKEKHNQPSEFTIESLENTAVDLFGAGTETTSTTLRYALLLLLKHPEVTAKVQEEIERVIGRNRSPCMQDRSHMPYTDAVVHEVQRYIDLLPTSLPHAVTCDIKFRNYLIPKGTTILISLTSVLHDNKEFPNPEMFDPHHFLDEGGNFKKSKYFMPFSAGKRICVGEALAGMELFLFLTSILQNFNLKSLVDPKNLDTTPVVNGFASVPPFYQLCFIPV
# Procedure, shortened: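 Luminescence, after 20 min with luciferin detection reagent, reflected CYP2C9 turnover during a 1 h NADPH-driven reaction at 37C. Enzyme-substrate mix contained 0.4% bovine serum albumin and was preincubated with compound 10 min at room temperature.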
# [7] = Primary qHTS for inhibitors of nuclear receptor binding SET domain protein 2 (NSD2) in an RCH-ACV wild type WT cells (2C) (AID 1645877); further: nearly all actives have a fitted effect of over 70% in size; further: potency means the concentration at half of the fitted maximal effect
# [8] = target: Rap guanine nucleotide exchange factor 3 (Homo sapiens) (UniProt O95398); assay: Confirmatory qHTS for antagonist of cAMP-regulated guanine nucleotide exchange factor 3 (EPAC1) (AID 1645880); further: potency means the concentration at half of the fitted maximal effect; nearly all actives have a fitted effect of over 55% in size
# Chain of Rap guanine nucleotide exchange factor 3 (Homo sapiens) (O95398 whole entry, looked up): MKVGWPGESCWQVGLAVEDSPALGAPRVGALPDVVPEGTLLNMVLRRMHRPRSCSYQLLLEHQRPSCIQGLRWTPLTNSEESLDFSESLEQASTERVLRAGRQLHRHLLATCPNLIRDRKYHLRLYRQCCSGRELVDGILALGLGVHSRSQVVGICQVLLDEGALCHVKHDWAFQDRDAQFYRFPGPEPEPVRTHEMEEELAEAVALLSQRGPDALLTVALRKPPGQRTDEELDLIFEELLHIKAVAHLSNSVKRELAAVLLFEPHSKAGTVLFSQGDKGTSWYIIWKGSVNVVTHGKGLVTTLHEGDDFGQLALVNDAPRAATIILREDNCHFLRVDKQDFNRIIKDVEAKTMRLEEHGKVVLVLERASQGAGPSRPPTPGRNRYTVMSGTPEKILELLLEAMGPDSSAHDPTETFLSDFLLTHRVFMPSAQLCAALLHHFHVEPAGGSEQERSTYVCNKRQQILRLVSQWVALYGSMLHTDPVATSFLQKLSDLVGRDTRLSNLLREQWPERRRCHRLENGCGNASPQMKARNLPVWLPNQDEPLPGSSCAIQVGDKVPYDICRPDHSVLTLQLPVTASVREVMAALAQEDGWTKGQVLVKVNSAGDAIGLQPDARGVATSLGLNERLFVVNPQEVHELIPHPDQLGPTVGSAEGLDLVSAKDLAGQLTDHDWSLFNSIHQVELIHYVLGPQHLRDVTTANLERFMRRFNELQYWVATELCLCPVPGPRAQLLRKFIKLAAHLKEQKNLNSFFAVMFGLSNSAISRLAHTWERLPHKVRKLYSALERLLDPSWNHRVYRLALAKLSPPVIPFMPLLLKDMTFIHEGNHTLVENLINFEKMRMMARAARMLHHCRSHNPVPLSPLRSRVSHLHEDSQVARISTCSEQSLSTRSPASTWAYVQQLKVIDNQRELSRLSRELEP
# Procedure, shortened: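 Nucleotide exchange uses 100 nM EPAC1, 250 nM RAP1B-BODIPY-GDP and 50 uM GDP, with compounds in a concentration-titration series. After 5 min at room temperature, fluorescence (480 nm ex/540 nm em) is read every 5 min for 30 min. Data are normalized to control ATA and DMSO.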
# [9] = target: Rap guanine nucleotide exchange factor 3 (Homo sapiens) (UniProt O95398); assay: Confirmatory qHTS for agonist of cAMP-regulated guanine nucleotide exchange factor 3 (EPAC1) (AID 1645881);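 further: EPAC1 catalysed release of BODIPY-GDP from Rap1B seen as fluorescence loss; nearly all actives have a fitted effect of over 75% in size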
# [10] = target: Rap guanine nucleotide exchange factor 4 (Homo sapiens) (UniProt Q8WZA2); assay: Confirmatory qHTS for agonist of cAMP-regulated guanine nucleotide exchange factor 4 (EPAC2) (AID 1645884);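 further: nucleotide exchange releases bodipy-GDP from Rap1 and this lowers its fluorescence; nearly all actives have a fitted effect of over 65% in size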
# Chain of Rap guanine nucleotide exchange factor 4 (Homo sapiens) (Q8WZA2 whole entry, looked up): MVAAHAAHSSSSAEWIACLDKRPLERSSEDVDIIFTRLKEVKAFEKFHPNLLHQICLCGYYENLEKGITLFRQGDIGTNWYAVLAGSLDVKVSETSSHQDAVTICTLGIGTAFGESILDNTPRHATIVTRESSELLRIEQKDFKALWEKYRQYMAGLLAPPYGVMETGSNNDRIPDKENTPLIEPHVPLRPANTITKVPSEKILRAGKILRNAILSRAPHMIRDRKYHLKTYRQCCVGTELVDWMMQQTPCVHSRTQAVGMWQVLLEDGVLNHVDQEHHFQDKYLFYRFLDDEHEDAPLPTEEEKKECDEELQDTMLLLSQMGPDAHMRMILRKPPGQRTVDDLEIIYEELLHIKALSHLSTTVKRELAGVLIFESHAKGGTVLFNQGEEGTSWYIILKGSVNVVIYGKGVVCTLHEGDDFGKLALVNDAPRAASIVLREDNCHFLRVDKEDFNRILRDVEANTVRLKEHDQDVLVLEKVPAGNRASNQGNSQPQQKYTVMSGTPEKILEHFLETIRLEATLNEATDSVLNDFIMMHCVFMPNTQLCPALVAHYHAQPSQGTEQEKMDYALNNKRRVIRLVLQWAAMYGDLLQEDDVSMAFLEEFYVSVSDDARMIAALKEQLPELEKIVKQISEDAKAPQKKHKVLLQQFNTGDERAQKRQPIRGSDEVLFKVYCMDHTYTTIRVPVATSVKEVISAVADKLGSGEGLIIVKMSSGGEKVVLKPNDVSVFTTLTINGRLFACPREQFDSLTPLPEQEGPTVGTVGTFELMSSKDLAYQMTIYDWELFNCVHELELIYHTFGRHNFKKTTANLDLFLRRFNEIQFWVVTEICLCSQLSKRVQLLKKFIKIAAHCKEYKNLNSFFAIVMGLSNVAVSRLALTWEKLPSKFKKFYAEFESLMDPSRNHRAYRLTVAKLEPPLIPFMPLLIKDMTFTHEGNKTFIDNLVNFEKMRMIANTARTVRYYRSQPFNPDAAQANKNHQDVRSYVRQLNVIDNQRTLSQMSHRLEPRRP
# [11] = target: Rap guanine nucleotide exchange factor 4 (Homo sapiens) (UniProt Q8WZA2); assay: Confirmatory qHTS for antagonist of cAMP-regulated guanine nucleotide exchange factor 4 (EPAC2) (AID 1645885); further: nearly all actives have a fitted effect of over 25% in size; further: potency means the concentration at half of the fitted maximal effect
# [12] = target: Catechol O-methyltransferase (Homo sapiens) (UniProt P21964); assay: Confirmatory Screen for Target Class Profiling of Small Molecule Inhibitors of Methyltransferases (AID 1745852; calls by dose curve); conditions: MTase-Glo luminescence, SAH detection, recombinant enzyme; measured here: COMT max response; stronger effect = lower value
# Chain of Catechol O-methyltransferase (Homo sapiens) (P21964 whole entry, looked up): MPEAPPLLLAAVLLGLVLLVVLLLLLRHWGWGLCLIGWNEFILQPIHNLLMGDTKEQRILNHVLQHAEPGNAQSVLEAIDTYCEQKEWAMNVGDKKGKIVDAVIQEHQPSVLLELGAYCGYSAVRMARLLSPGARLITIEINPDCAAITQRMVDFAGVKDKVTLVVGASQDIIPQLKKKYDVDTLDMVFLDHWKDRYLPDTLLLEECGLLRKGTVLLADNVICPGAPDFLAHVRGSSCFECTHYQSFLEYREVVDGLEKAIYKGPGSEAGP
# [13] = target: Guanidinoacetate N-methyltransferase (Homo sapiens) (UniProt Q14353); assay: as above; conditions: MTase-Glo luminescence, SAH detection, recombinant enzyme; activity change, negative = inhibition: at 57.3 µM (top of the series) unless noted
# [14] = target: Nicotinamide N-methyltransferase (Homo sapiens) (UniProt P40261); assay: as above; conditions: MTase-Glo luminescence, SAH detection, recombinant enzyme; measured here: NNMT max response; stronger effect = lower value
# Chain of Nicotinamide N-methyltransferase (Homo sapiens) (P40261 whole entry, looked up): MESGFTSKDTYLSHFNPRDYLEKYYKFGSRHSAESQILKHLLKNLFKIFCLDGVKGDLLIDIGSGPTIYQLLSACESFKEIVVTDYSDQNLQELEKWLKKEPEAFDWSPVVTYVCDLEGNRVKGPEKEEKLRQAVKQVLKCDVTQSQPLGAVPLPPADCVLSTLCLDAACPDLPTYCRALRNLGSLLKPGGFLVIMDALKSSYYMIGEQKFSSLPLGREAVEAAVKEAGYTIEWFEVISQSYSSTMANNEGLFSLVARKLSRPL
# [15] = target: Phenylethanolamine N-methyltransferase (Homo sapiens) (UniProt P11086); assay: as above; conditions: MTase-Glo luminescence, SAH detection, recombinant enzyme; measured here: PNMT max response; stronger effect = lower value
# Chain of Phenylethanolamine N-methyltransferase (Homo sapiens) (P11086 whole entry, looked up): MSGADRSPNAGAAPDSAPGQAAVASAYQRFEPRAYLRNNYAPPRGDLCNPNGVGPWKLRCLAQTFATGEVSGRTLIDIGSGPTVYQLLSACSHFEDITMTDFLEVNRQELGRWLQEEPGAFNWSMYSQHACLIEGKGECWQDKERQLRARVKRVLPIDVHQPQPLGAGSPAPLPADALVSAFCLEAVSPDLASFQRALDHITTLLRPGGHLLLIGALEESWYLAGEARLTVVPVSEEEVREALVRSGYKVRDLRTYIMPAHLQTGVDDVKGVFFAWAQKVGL
# [16] = NCATS anti-infectives library activity on the primary C. elegans qHTS viability assay (AID 1745855; calls by dose curve)
# Procedure, shortened: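 Viability is taken from GFP fluorescence of PE254-GFP-FLuc C. elegans imaged by laser cytometry over 7 days. Ten L1 worms per well grow at 21 °C on TOP10 E. coli capsules with titrated compound; levamisole marks toxicity.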
# [17] = target: N-terminal Xaa-Pro-Lys N-methyltransferase 1 (Homo sapiens) (UniProt Q9BV86); assay: Confirmatory qHTS for Inhibitors of N-terminal methyltransferase 1 (NTMT1): MTaseGlo Assay (AID 1645874); further: potency means the concentration at half of the fitted maximal effect; nearly all actives have a fitted effect of over 65% in size
# Chain of N-terminal Xaa-Pro-Lys N-methyltransferase 1 (Homo sapiens) (Q9BV86 whole entry, looked up): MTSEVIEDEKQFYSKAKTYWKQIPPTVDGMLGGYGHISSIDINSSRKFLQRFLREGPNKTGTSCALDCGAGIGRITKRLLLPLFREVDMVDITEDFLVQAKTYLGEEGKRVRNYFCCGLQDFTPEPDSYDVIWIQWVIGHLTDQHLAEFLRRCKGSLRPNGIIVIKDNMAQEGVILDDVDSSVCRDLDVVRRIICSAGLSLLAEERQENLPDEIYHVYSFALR
# Procedure, shortened: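 Preincubation of NTMT1 (125 nM) plus SAM (100 uM) with test compounds lasted 15 min; methylation of 1 uM SPKRIA then proceeded 30 min in the dark at room temperature. Luciferase signal reported SAH produced.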
compound,measurement,setting,value
Nc1nc2[nH]cc(CCc3ccc(C(=O)N[C@@H](CCC(=O)O)C(=O)O)cc3)c2c(=O)[nH]1,Potency,[1],inactive
same,Potency,[2],0.296 µM (active)
same,outcome,[3],inactive
CN([C@@H](Cc1ccc(OS(=O)(=O)c2cccc3cnccc23)cc1)C(=O)N1CCN(c2ccccc2)CC1)S(=O)(=O)c1cccc2cnccc12,"activity change, negative = viability loss",[2],7.52% [at 4.96 µM] (inactive)
O=C(O)COCCN1CCN(C(c2ccccc2)c2ccc(Cl)cc2)CC1 (centres undefined),Potency,[4],inactive
same,Potency,Papain (Carica papaya),inactive
CC(C)(C)NCC(O)c1ccc(O)c(CO)c1 (centres undefined),Potency,[4],inactive
same,Potency,[5],inactive
same,Potency,[6],inactive
same,Potency,Papain (Carica papaya),inactive
same,Potency,[2],inactive
same,Potency,[7],inactive
COc1ccc(CC2=NN3C([C@@H](CCc4ccccc4)[C@@H](C)O)=NC(C)C3C(=O)N2)cc1OC (some centres undefined),Potency,[1],inactive
same,Potency,[7],inactive
CC(C)(Sc1ccc(CCN(CCCCC2CCCCC2)C(=O)NC2CCCCC2)cc1)C(=O)O,Potency,[1],inactive
same,Potency,[2],inactive
same,Potency,[7],inactive
same,Potency,[8],28 µM (active) and 42.6 µM (active)
same,outcome,[9],inactive
same,outcome,[10],inactive
same,Potency,[11],44.1 µM (active) and inactive and 39.3 µM (active)
same,activity,[12],-3.21%
same,"activity change, negative = inhibition",[13],2.53%
same,activity,[14],-46.1%
same,activity,[15],-8.68%
CCc1cc(Nc2nccc(-c3c(-c4ccc(OC)c(C(=O)Nc5c(F)cccc5F)c4)nc4ccccn34)n2)c(OC)cc1N1CCC(N2CCN(S(C)(=O)=O)CC2)CC1,Potency,[1],6 nM (active)
same,Potency,[7],inactive and 5.9 µM (active)
C/C(=C\C(=O)Nc1ccccc1C(=O)O)c1ccc2ccccc2c1,Potency,[5],inactive
same,Potency,[2],20.9 µM (active)
Cc1cc([C@@H](C)Nc2ccccc2C(=O)O)c2nc(N3CCOCC3)cc(=O)n2c1,Potency,[1],inactive
same,Potency,[2],2.24 µM (active) and 1.86 µM (active)
same,Potency,[7],2.51 µM (active) and 1.66 µM (active)
COc1cccc2cc(-c3nc(C4CCC(C(=O)O)CC4)n4ncnc(N)c34)[nH]c12 (centres undefined),Potency,[5],inactive
same,Potency,[6],inactive
same,Potency,[2],5.9 µM (active) and 731 nM (active)
Cc1cc(Nc2nc(N[C@@H](C)c3ncc(F)cn3)ncc2Cl)n[nH]1,Potency,[2],2.05 µM (active) and 2.95 µM (active)
Cc1cc(SCc2sc(-c3ccc(C(F)(F)F)cc3)nc2C)ccc1OCC(=O)O,Potency,[1],inactive
same,Potency,[2],inactive
same,Potency,[7],inactive
Cc1csc(NC(=O)c2sc3nc4c(c(C(F)(F)F)c3c2N)CCC4)n1,Potency,[1],inactive
same,Potency,[7],inactive
CO[C@@H]1[C@H](N(C)C(=O)c2ccccc2)C[C@H]2O[C@]1(C)n1c3ccccc3c3c4c(c5c6ccccc6n2c5c31)C(=O)NC4,Potency,[1],inactive
same,Potency,[2],1.3 µM (active) and 1.05 µM (active)
same,Potency,[7],1.3 µM (active) and 525 nM (active)
same,Potency,[16],inactive
CN[C@@H](C)C(=O)N[C@H]1CCCC[C@H]2CC[C@@H](C(=O)N[C@@H](c3ccccc3)c3cn(CCCCc4ccc(CCCCn5cc([C@@H](NC(=O)[C@@H]6CC[C@@H]7CCCC[C@H](NC(=O)[C@H](C)NC)C(=O)N76)c6ccccc6)nn5)cc4)nn3)N2C1=O,Potency,[1],inactive
same,Potency,[7],inactive
Nc1nccc(-c2ccc3noc(-c4ccc(Cl)cc4)c3c2)n1,Potency,[1],inactive
same,Potency,[2],inactive
same,activity,[12],-4.29%
same,"activity change, negative = inhibition",[13],4.33%
same,activity,[14],-9.7%
same,activity,[15],-0.0134%
C[C@H](NC(=O)Cc1cc(F)cc(F)c1)C(=O)N[C@@H]1C(=O)N(C)c2ccccc2-c2ccccc21,Potency,[2],inactive
Nc1ncnc2nc(-c3ccc(N4CCOCC4)nc3)cc(-c3cccc(Br)c3)c12,Potency,[17],515 nM (active)
C[C@]1(c2nc3c(C(N)=O)cccc3[nH]2)CCCN1,Potency,[1],inactive
same,outcome,[3],inactive
O=C(Nc1nc2ccccc2n1CCN1CCOCC1)c1cccc([N+](=O)[O-])c1,Potency,Papain (Carica papaya),inactive
same,Potency,[2],inactive
same,Potency,[7],inactive
CN(C)c1ccc(Nc2nc(N)n(C(=O)c3c(F)cccc3F)n2)cc1,Potency,[2],1.48 µM (active)
same,Potency,[7],833 nM (active)
COc1ccccc1[C@H](c1cccc2ccccc12)[C@@](C)(C#N)C(=O)N1CCC(c2cccc(C(F)(F)F)c2)CC1,Potency,[2],inactive
same,Potency,[7],inactive
Cc1n[nH]c(C)c1Cc1sc2c(c1C(=O)N1C[C@H](O)CO1)c(=O)n(C)c(=O)n2CC(C)C,Potency,[2],inactive
NC(=O)c1ccc(I)c([N+](=O)[O-])c1,Potency,[1],inactive
same,Potency,[2],18.6 µM (active)
same,Potency,[7],16600 nM (active)
same,outcome,[3],inactive
COc1cc(Nc2ncc3c(n2)-c2ccc(Cl)cc2C(c2c(F)cccc2OC)=NC3)ccc1C(=O)O,Potency,[6],inactive
same,Potency,[2],115 nM (active) and 20.5 nM (active) and 66.1 nM (active)
same,Potency,[7],91.6 nM (active) and 29 nM (active) and 37.2 nM (active)
same,activity,[12],0.763%
same,"activity change, negative = inhibition",[13],2.21%
same,activity,[14],-15.5%
same,activity,[15],2.42%
NC(=O)c1cnccn1,Potency,[4],inactive
same,Potency,[5],inactive
same,Potency,[6],inactive
same,Potency,Papain (Carica papaya),inactive
same,Potency,[2],inactive
same,Potency,[7],inactive
CC[C@H](Nc1ncnc2nc[nH]c12)c1nc2cccc(F)c2c(=O)n1-c1ccccc1,Potency,[2],164 nM (active) and 833 nM (active)
same,"activity change, negative = viability loss",[2],-6.84% [at 9.23 µM] (inactive)
CCn1cc(C(=O)O)c(=O)c2cc(F)c(N3CCNC(C)C3)c(F)c21 (centres undefined),Potency,[4],inactive
same,Potency,[5],inactive
same,Potency,[6],inactive
same,Potency,Papain (Carica papaya),15800 nM (active)
same,Potency,[2],inactive
